The text below walks through data of PubChem BioAssay AID720697 (Broad Institute, 2013).

Entries with a potency or affinity are not part of this list. Results filed as inconclusive are left out. A number with no mark means an inactive call.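 Rule for the calls: active = signal loss with fitted half-maximal concentration at or below twice the top valid tested dose in every test run; inconclusive = runs disagree, flat 30 to 70% signal loss, or poor fit; inactive = all runs flat, opposite direction, or potency beyond limit.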

The assay can be described thus: general mammalian cell viability loss – inhibitor set, cherry-pick, set 2, cytotoxicity control for miR-122 modulator project, dose response (AID 720697).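 Note: 0% = median of neutral control wells and -100% = MG132 positive control wells.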 The settings on record: HEK293T viability, CellTiter-Glo luminescence, 48 h; series mostly up to 26 µM; activity change, negative = cytotoxicity: at the top concentration. (In ATP-based viability assays light output follows the ATP content of the culture.)
As to `COc1ccc(CCNC(=O)c2c(C)cc(=O)oc2C)cc1OC`, the “activity change, negative = cytotoxicity” value was -9.1%.

`CCC(=O)N1[C@@H](CO)[C@H](c2ccccc2)[C@@H]1CN(C(C)C)S(C)(=O)=O`: the “activity change, negative = cytotoxicity” value was 104%.

`O=C(Nc1ccc(CN2CCOCC2)cc1)c1ccc(-c2ccc(Cl)cc2Cl)o1`: the “activity change, negative = cytotoxicity” value was -2.21%.

As to `CO[C@@H]1CN(C)C(=O)c2ccc(NC(=O)Nc3ccc(C(F)(F)F)cc3)cc2OC[C@H](C)NC[C@H]1C`, the “activity change, negative = cytotoxicity” value was 79.2%.

On to `COc1ccc(-c2ccc(C#N)c(OC(=O)c3c(Cl)cccc3Cl)n2)cc1`, for which the activity change, negative = cytotoxicity is -5.32% [at 6 µM].

For the molecule `Cc1cccc(NC(=O)Nc2ccc3c(c2)C(=O)N(C)[C@@H]2CC[C@H](CC(=O)NCc4ccccc4Cl)O[C@H]2CO3)c1`, the “activity change, negative = cytotoxicity” value is 128%.

For `CCC(=O)Nc1ccc2c(c1)C(=O)N(C)[C@@H]1CC[C@H](CC(=O)NCCN3CCCCC3)O[C@H]1CO2`, the “activity change, negative = cytotoxicity” value is 126%.

In the case of `CN1C(=O)c2cc(NC(=O)c3cccc(F)c3)ccc2OC[C@@H]2O[C@@H](CC(=O)O)CC[C@@H]21`, the “activity change, negative = cytotoxicity” value is 30.4% [at 23.5 µM].

As for `CC(=O)N1[C@H](CN(C(=O)c2ccc(F)cc2)C(C)C)[C@@H](c2ccccc2)[C@@H]1CO`, the “activity change, negative = cytotoxicity” value was 113%.

As to `CN1C(=O)c2cc(NC(=O)Nc3cccc(Cl)c3)ccc2OC[C@H]2O[C@@H](CC(=O)NCCc3ccncc3)CC[C@H]21`, the “activity change, negative = cytotoxicity” value is 50.4% [at 23.5 µM].

`C/C=C/c1ccc([C@H]2[C@H](CO)N[C@H]2CN(C)S(=O)(=O)c2ccccc2)cc1`: the “activity change, negative = cytotoxicity” value is 161%.

On to `CNC[C@@H]1Oc2cc(C#Cc3cccc(OC)c3)ccc2S(=O)(=O)N([C@@H](C)CO)C[C@@H]1C`, for which the “activity change, negative = cytotoxicity” value was -74.1%.

As to `O=C(Nc1ncc(Cc2cccc(C(F)(F)F)c2)s1)c1ccc(-c2cccc([N+](=O)[O-])c2)o1`, the activity change, negative = cytotoxicity is -25.5% [at 6 µM].

`CCCNC(=O)N1C[C@@H]2[C@H](c3ccccc31)[C@H](CO)N2C(=O)C1CCOCC1`: the “activity change, negative = cytotoxicity” value is 11.1%.

Consider `CN1C(=O)c2cc(NC(=O)c3cccc(F)c3)ccc2OC[C@H]2O[C@H](CC(=O)N3CCc4ccccc4C3)CC[C@@H]21`, for which the “activity change, negative = cytotoxicity” value is 7.53% [at 23.5 µM].

With `COc1ccc(NS(=O)(=O)c2ccc(NC(=O)C(C)(C(F)(F)F)C(F)(F)F)cc2)nn1`, the “activity change, negative = cytotoxicity” value was 69.7%.

Take `OCc1ccc(-c2nn(Cc3ccccc3)c3ccccc23)o1`: the “activity change, negative = cytotoxicity” value was 13.4%.

For the molecule `CN1C(=O)c2cc(NC(=O)Nc3cccc(Cl)c3)ccc2OC[C@@H]2O[C@H](CC(=O)NCCc3ccncc3)CC[C@H]21`, the “activity change, negative = cytotoxicity” value is 142%.

Consider `CCC(=O)N1[C@H](CO)[C@@H](c2ccccc2)[C@H]1CN(C(C)C)S(C)(=O)=O`, for which the “activity change, negative = cytotoxicity” value was 192%.

Turning to `CN(C)CCNC(=O)C1CC(=O)N(c2ccc(F)c(Cl)c2)C1` (configuration not stated), the “activity change, negative = cytotoxicity” value was 22.1%.

As to `Cc1cccc(-n2ncc(Cl)c(Cl)c2=O)c1`, the activity change, negative = cytotoxicity is -3.19% [at 6 µM].

Consider `O=C(NC[C@H]1[C@@H](c2ccccc2)[C@@H](CO)N1CC1CCCC1)c1ccncc1`, for which the “activity change, negative = cytotoxicity” value is 49.9%.

Take `C[C@@H]1CN([C@@H](C)CO)S(=O)(=O)c2ccc(/C=C/c3ccccc3)cc2O[C@@H]1CN(C)C(=O)c1cccnc1`: the “activity change, negative = cytotoxicity” value was 84.2%.

Regarding `CN1C(=O)c2cc(NC(=O)c3cc(F)cc(F)c3)ccc2OC[C@@H]2O[C@@H](CC(=O)O)CC[C@@H]21`, the “activity change, negative = cytotoxicity” value is -20.5%.

Turning to `CCCNC(=O)N1C[C@@H]2[C@H](c3ccccc31)[C@@H](CO)N2Cc1cc(F)ccc1F`, the “activity change, negative = cytotoxicity” value was 30.6% [at 23.5 µM].

Regarding `C[C@@H]1CN([C@H](C)CO)S(=O)(=O)c2ccc(C3=CCCC3)cc2O[C@@H]1CN(C)C(=O)Cc1ccncc1`, the “activity change, negative = cytotoxicity” value was 139%.

As for `CC(=O)N1[C@H](CO)[C@@H](c2ccccc2)[C@H]1CN(CC(C)C)C(=O)c1ccccn1`, the “activity change, negative = cytotoxicity” value was 12.4% [at 23.5 µM].
